# Test results: PubChem BioAssay AID720706 (Broad Institute, 2013)
# The whole screen tested about 350,000 compounds, of which about 5,500 (1.6%) were called active. This is one part of a sample in which actives are shown more often than they occur.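 How the source made its calls: active means significant combined selectivity score with lowered wild-type GFP, culture density cut under 30%, mutant RFP and density less affected; inactive means any of these conditions unmet.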
# Experiment: GFP drop in mixed WT/humanized-ribosome E. coli culture – GFP/RFP fluorescence, OD600, single point, bacterial rRNA inhibitor project, primary screen (AID 720706)
# Details: E. coli WT GFP vs humanized-ribosome RFP mutants, 24 h; GFP signal change (wild-type ribosome): stronger effect = lower value, DMSO median 0, no signal -100; OD600 change: measured here: OD600 growth, DMSO median 0, no signal -100; RFP signal change: measured here: RFP humanized mutant strains, DMSO median 0, no signal -100, concentration not given here
SMILES,GFP signal change (wild-type ribosome),OD600 change,RFP signal change
Cc1c(/C=N\NC(=O)c2cc3ccccc3o2)c2ccccc2n1C,-23.4% (active),-4.47%,6.38%
CCN(CC)S(=O)(=O)c1ccc(N2CCCC2)c(NC(=O)c2ccc([N+](=O)[O-])o2)c1,-27.2% (active),5.04%,9.95%
COc1ccc2c3c([nH]c2c1)[C@H](CO)N(CC1CC1)CC31CN(C(=O)Nc2cccc(F)c2)C1,-4% (inactive),-2.33%,0.442%
CCC(=O)Nc1ccc2c(c1)C(=O)N(C)[C@@H]1CC[C@H](CC(=O)NCCc3ccncc3)O[C@@H]1CO2,2.16% (inactive),15.1%,-1.34%
O=C(Nc1cccc(Cl)c1)N1C[C@@H]2[C@H](c3ccccc31)[C@H](CO)N2Cc1ccncc1,-19.3% (active),-14%,2.23%
COC(=O)C1=C(C)N(Cc2ccc(C(F)(F)F)cc2)C(=NCc2ccccc2)NC1c1ccccc1C(F)(F)F (centres undefined),-44.7% (inactive),-75.3%,-10.2%
O=C(C[C@@H]1CC[C@H]2[C@@H](COC[C@H](O)CN2C(=O)Nc2ccccc2)O1)NCCc1ccncc1,6.3% (inactive),12.9%,-0.44%
Cc1cc(C)cc(OCC(=O)Nc2ccc(N3CCOCC3)cc2N2CCOCC2)c1,-2.33% (inactive),6.13%,0.039%
CC(C)NC(=O)Nc1ccc2c(c1)C(=O)N(C)[C@@H]1CC[C@H](CC(=O)NCC3CCCCC3)O[C@@H]1CO2,-0.35% (inactive),-6%,0.584%
O=C(c1cccc(S(=O)(=O)N2CCCCCC2)c1)N1CCN(Cc2ccccc2)CC1,-2.42% (inactive),-10.1%,4.63%
CCOc1ccc(-c2nc(N)ncc2-c2ccccc2OC)c(O)c1,-28.9% (active),-3.55%,-5.66%
CC(=O)Nc1ccc(CNc2nc(NCCN(C)C)nc3cc(-c4ccccc4)sc23)cc1,-20.5% (active),-5.3%,1.68%
Cc1c(C(=O)NCC(c2ccco2)N2CCCC2)oc2ccc(Cl)cc12 (centres undefined),-0.887% (inactive),-24.2%,6.54%
CCn1ccnc1CN(C)C(=O)c1cc(COc2ccc(Cl)cc2OC)on1,2.1% (inactive),0.213%,-1.68%
COc1ccccc1CCNC(=O)CSc1nnc2ccc(-c3cccnc3)nn12,-2.66% (inactive),7.92%,10.5%
N#Cc1cccc(-c2ccc(C3[C@@H]4CNC[C@H]3N4)cc2)c1 (some centres undefined),-0.575% (inactive),6.2%,2%
CC1(C(=O)NCc2ccco2)Cc2c(-c3ccc4c(c3)OCO4)ccnc2O1 (centres undefined),10.2% (inactive),0.265%,-2.19%
COc1ccc(NC(=O)Nc2ccc3c(c2)C(=O)N([C@@H](C)CO)C[C@@H](C)[C@@H](CN(C)Cc2ccncc2)OCCCC[C@@H](C)O3)cc1,-3.01% (inactive),-5.38%,9.15%
Cn1cnc(CCNC(=O)C[C@@H]2CC[C@H]3[C@@H](COC[C@@H](O)CN3C(=O)Nc3ccc(Cl)cc3)O2)c1,-23.1% (inactive),-23.2%,-3.05%
COCc1cn(CC[C@H]2CC[C@H](NC(=O)c3ccncc3)[C@H](CO)O2)nn1,1.82% (inactive),6.54%,-3.21%
COc1ccc2c3c(n(C)c2c1)[C@@H](CO)N(C(=O)c1cccnc1)CC31CCN(C(=O)c2cccnc2)CC1,2.76% (inactive),15.2%,-2.73%

SMILES,GFP signal change (wild-type ribosome),OD600 change,RFP signal change
O=C(C[C@H]1C=C[C@H](NC(=O)C2CCOCC2)[C@@H](CO)O1)NCC1CC1,-0.532% (inactive),2.38%,0.125%
COc1cccc(-c2cn(CC[C@H]3CC[C@H](NC(=O)CN(C)C)[C@H](CO)O3)nn2)c1,-0.8% (inactive),-2.58%,-0.651%
Cc1ccc(-c2ccc([C@H]3[C@H]4CN(S(=O)(=O)c5cccc(F)c5)CC(=O)N4[C@H]3CO)cc2)cc1,1.77% (inactive),8.11%,-0.692%
O=S1(=O)c2ccc(Br)cc2-n2nncc2CN1Cc1cccc(Cl)c1,-5.88% (inactive),-16.9%,-5.12%
COc1cccc(CNC(=O)COC(=O)CN2C(=O)NC3(CCCCC3C)C2=O)c1 (centres undefined),3.13% (inactive),0.95%,0.493%
COc1ccc2c3c([nH]c2c1)[C@@H](CO)N(C(=O)CC1CC1)CC31CCN(Cc2cccnc2)CC1,1.59% (inactive),3.97%,3.46%
CCCCN1CC(C)(C)[C@H](CC(=O)Nc2ccc(Br)cc2)C1=O,-12.6% (inactive),-27.4%,-4.18%
O=C(CCCO)N/N=C/c1cc(Br)ccc1O,-15.6% (active),11.6%,1.76%
COc1ccc(NC(=O)N2C[C@H](O)COC[C@@H]3O[C@@H](CC(=O)NCc4ccccc4OC)CC[C@H]32)cc1,-1.91% (inactive),-2.52%,-1.31%
N#CC1=C(N)Oc2cc(N)ccc2C1c1ccccc1 (centres undefined),5.33% (inactive),13.2%,8.27%
COc1ccc2c3c([nH]c2c1)[C@@H](CO)N(Cc1ccccc1OC)CC31CCN(C)CC1,-0.945% (inactive),0.435%,0.881%
CCn1c(NC(=O)c2nn(C)cc2Br)nc2ccccc21,-17.8% (active),-7.54%,6.47%
COCCNc1cc(-c2ccccc2)nc2cc(-c3cccc(F)c3)nn12,-14.8% (active),8.3%,-4.74%
O=c1ccc2cc(S(=O)(=O)Nc3ccccc3F)ccc2o1,6.96% (inactive),12.1%,8.39%
O=[N+]([O-])c1ccc(N2CCN(c3ccc(O)cc3)CC2)c(Cl)c1,-7.92% (inactive),0.78%,1.58%
Cc1nc2nc[nH]n2c(=O)c1C/C=C/c1ccccc1,-22.4% (active),1.36%,-5.82%
COc1ccc(CNC(=O)C[C@@H]2CC[C@H](NC(=O)c3cccc(F)c3)[C@H](CO)O2)cc1,-0.639% (inactive),4.63%,0.956%
CNC[C@H]1Oc2ncccc2C(=O)N(C)C[C@@H]1C,2.83% (inactive),2.62%,-0.315%
S=C(NCC1CCCO1)N1CCN(c2ccc(Cl)c(Cl)c2)CC1 (centres undefined),-56.8% (inactive),-79.1%,-18.4%
C[C@H](CO)N1C[C@H](C)[C@H](CN(C)S(=O)(=O)c2cccs2)Oc2c(NS(=O)(=O)c3ccc(Cl)cc3)cccc2C1=O,-5.17% (inactive),-6.49%,3.43%
CNC[C@H]1OCCCC[C@@H](C)Oc2ccc(NS(=O)(=O)c3ccc(F)cc3)cc2C(=O)N([C@H](C)CO)C[C@H]1C,2.84% (inactive),7.37%,-0.102%

SMILES,GFP signal change (wild-type ribosome),OD600 change,RFP signal change
Cc1ccc(S(=O)(=O)N(C)C[C@@H]2Oc3ccc(NC(=O)Cn4cnnn4)cc3CC(=O)N([C@H](C)CO)C[C@H]2C)cc1,-0.977% (inactive),0.458%,-4.09%
CC[C@@H]1CC=CC[C@H](C)Oc2ccccc2C(=O)N(C)[C@H](Cc2ccccc2)C(=O)N1 (mixture of isomers),-6.42% (inactive),-18.3%,-6.01%
CCCNC(=O)N(C)C[C@@H]1Oc2ncc(-c3ccccc3F)cc2C(=O)N([C@@H](C)CO)C[C@H]1C,0.96% (inactive),11.5%,-3.35%
CSCC[C@H](NC(=O)N1CCn2c1nc1ccccc12)C(=O)NCc1ccc2c(c1)OCO2,-1.83% (inactive),-3.03%,3.82%
N#Cc1ccc(CSc2ncccn2)cc1,-4.06% (inactive),-1.11%,-0.806%
O=C(CCc1c[nH]c2ccccc12)NCCOc1ccccc1,7.54% (inactive),3.6%,0.609%
C[C@@H]1CN([C@H](C)CO)C(=O)c2cc(-c3ccc(F)cc3)cnc2O[C@@H]1CN(C)Cc1ccc(C(=O)O)cc1,-4.64% (inactive),1.8%,-8.48%
CCCCCn1nnnc1C1c2ccccc2C(=O)N1Cc1ccco1 (centres undefined),-4.73% (inactive),-2.58%,-0.015%
COc1ccc(OC)c(/C(C)=N\NC(=O)c2cc3cc(Cl)ccc3n2C)c1,-24% (active),-9.4%,-0.802%
C[C@@H]1CCCCO[C@H](CN(C)S(=O)(=O)c2ccc(Cl)cc2)[C@H](C)CN([C@@H](C)CO)C(=O)c2cc(NS(=O)(=O)c3cn(C)cn3)ccc2O1,-4.15% (inactive),-10.5%,3.24%
CCCNC(=O)N(C)C[C@H]1Oc2ncc(-c3ccccc3F)cc2C(=O)N([C@@H](C)CO)C[C@H]1C,-0.164% (inactive),9.97%,0.69%
Cc1ccccc1-c1cnc2c(c1)C(=O)N([C@H](C)CO)C[C@@H](C)[C@H](CN(C)C(=O)c1cccnc1)O2,2.61% (inactive),12.8%,-2.14%
Cc1cccc(NC(=O)c2ccc(S(=O)(=O)N(C)c3ccccc3)cc2)n1,-16.8% (active),-25%,1.23%
CN1C(=O)c2cc(NC(=O)c3ccccc3)ccc2OC[C@H]2O[C@@H](CC(=O)O)CC[C@@H]21,2.79% (inactive),3.92%,-0.251%
COCC(=O)N1CCCCN2[C@H](C1)[C@@H](c1ccc(-c3ccccc3)cc1)[C@@H]2CO,2.96% (inactive),-5.68%,0.005%
COc1cccc(-c2coc3cc4oc(=O)c(CC(=O)O)c(C)c4cc23)c1,-25.9% (inactive),-55.2%,-6.38%
CCN(CC)CCN(C(=O)c1ccc(N2C(=O)CCC2=O)cc1)c1nc2cc3c(cc2s1)OCO3,4.92% (inactive),-10.9%,-4.79%
CN(C)C(=S)Nc1ccc(Br)cc1Cl,-21.3% (active),-3.38%,-5.33%
C[C@H]1CN([C@@H](C)CO)C(=O)Cc2cc(NC(=O)NC3CCCCC3)ccc2O[C@@H]1CN(C)Cc1ccc(Oc2ccccc2)cc1,1.65% (inactive),0.966%,-0.931%
CS(=O)(=O)N(CC(=O)N1CCN(Cc2ccccc2)CC1)c1ccc2c(c1)OCCO2,3.15% (inactive),8.73%,-8.62%
COc1ccc(-c2ccc([C@@H]3[C@@H](CO)N4C(=O)CN(Cc5ccccc5)C[C@@H]34)cc2)cc1,0.0065% (inactive),-2.91%,0.737%
